FUS yeast rescue – qHTS for Suppressors of FUS Proteinopathy: Primary screen using FUS-linked yeast assay | S. cerevisiae FUS-expressing, growth rescue, OD600, 24 h | Potency, µM (series often up to 76.6 µM), hits mostly activators | 0.24% of 390,000 active | AID 1347120, 2019;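 further: plate controls were DMSO vehicle for no effect and reference control for full effect; nearly all actives have a fitted effect of over 55% in size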
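Yeast FUS proteinopathy model; galactose-induced FUS (2%), starting OD 0.005. Cpds in dilution series, 24hr, 30C, 99% humidity. Abs 600 nm growth. Pos ctrl CP55940 (top 92uM final); neg ctrl DMSO.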
aSyn yeast inh – qHTS of alpha-syn Inhibitors | Yeast expressing alpha-synuclein, growth rescue, BacTiter-Glo, 24 h | Potency, µM (highest dose often 46.1 µM), inactives show at the highest dose growth rescue (activation), hits mostly activators | 0.14% of 370,000 active | AID 652106, 2013; further: % of control where 0% means no effect; nearly all actives have a fitted effect of over 65% in size
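Galactose-induced alpha-syn yeast (OD600=0.02, raffinose-pregrown) + pinned cpd, 24 hr, 30 deg C; growth by BacTiter-Glo luminescence. Growth restoration scores as activation.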
Abeta yeast res – qHTS for compounds that reverse cellular toxicity of Amyloid beta (A-beta) peptide in yeast: Primary Screen. 0.063% of 410,000 active. yeast expressing A-beta42, growth rescue, OD600, 48 h; response scale: 0% DMSO, 100% iron-clioquinol control. Potency, µM (doses to about 46.1 µM), most hits filed as activators; further: nearly all actives have a fitted effect of over 55% in size
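Yeast A-beta toxicity model in growth medium with pinned compounds, 48 h at 30 C; growth read as absorbance at 600 nm. Normalized to FeCl3/clioquinol equimolar mix (positive) and DMSO (negative).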
TDP43 rescue – qHTS of TDP-43 Inhibitors | TDP-43 expressing yeast growth rescue, BacTiter-Glo, 24 h | Potency, µM (series often up to 46.1 µM), for the others: at the top dose growth rescue (activation), hits mostly activators | 1.8% of 410,000 active | AID 652104, 2013; further: % of control where 0% means no effect; nearly all actives have a fitted effect of over 50% in size
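Growth rescue of TDP-43-toxic yeast measured as ATP luminescence (BacTiter-Glo). Cells grown to mid-log in raffinose, induced in galactose at OD600=0.02, exposed to compound 24 hr at 30 deg C.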
Mito fusion yeast – qHTS Assay for Small Molecule Inhibitors of Mitochondrial Division or Activators of Mitochondrial Fusion. S. cerevisiae fusion-defective mutant growth rescue, CellTiterGlo 48 h. Potency, µM (top dose mostly 46.1 µM), for the others: top-dose growth rescue (activation), usual class: activators. 0.23% of 320,000 active. AID 485298, 2010; further: % of control where 0% means no effect; nearly all actives have a fitted effect of over 45% in size
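Growth-rescue viability read-out: after 48 h at the non-permissive 37C in glycerol/ethanol YPEG, yeast mitochondrial fusion mutants are measured by CellTiterGlo luminescence; compounds (23 nl pinned per well) restoring growth score as division inhibitors or fusion activators.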
* = called active by the depositor; i = inactive; ? = inconclusive; . = not tested or not shown; ! = a repeat was not active; [ ] = remark or other dose. Sampled rows, rich in hits. Any-hit rate of the full collection: about 2.2%. The call rests on the fitted dose curve; in most records, active means well fitted curve in the direction sought with a large enough effect; inconclusive means small, poorly fitted or top-dose-only effect, or another doubt; inactive means no such curve, though single readings can be large; an effect the other way counts as inactive or inconclusive. Potency means the concentration at half of the fitted maximal effect.

SMILES	FUS yeast rescue	aSyn yeast inh	Abeta yeast res	TDP43 rescue	Mito fusion yeast
O=C1c2ccccc2NC(c2ccc(Cl)cc2Cl)N1Cc1ccccc1 (stereo not drawn)	i	5%	i	13%	7%
CC(C)CN=C(NS(=O)(=O)c1ccccc1)C(Cl)(Cl)Cl	?	15%	i	11µM*	?
CC(=O)N1CCCc2cc(S(=O)(=O)N3CCCC(C(=O)N4CCN(c5cc(C)ccc5C)CC4)C3)ccc21 (stereo not drawn)	13µM*!	7%	i	-8%	-9%
Cc1ccc(-c2csc(NC(=O)C3=COCCO3)n2)cc1	i	0%	i	?	-4%
CCOc1ccccc1NC(=O)CSc1nccn1-c1ccc(Cl)cc1	i	.	i	?	.
O=C(O)/C=C/c1cccc(B(O)O)c1	.	-10%	.	.	.
O=C(C1CCCN(S(=O)(=O)c2ccc(F)cc2)C1)N1CCN(Cc2ccccc2)CC1 (stereo not drawn)	i	.	.	.	.
Cc1ccc(NC(=O)Cn2nnc(C(=O)Nc3ccc(C)c(C)c3)c2N)cc1	22µM*	3%	i	4%	-5%
Cc1cc(=O)n(Cc2ccccc2)c2ccccc12	i	3%	i	25%	-5%
CC(=O)Nc1ccc(/C=C/C(=O)c2ccc3c(c2)OCCO3)cc1	i	1%	i	18%	-2%
CS(=O)(=O)c1nc(-c2ccc(F)cc2)cc(C(F)(F)F)n1	i	8%	i	-3%[0.397 µM]	-31%
O=C(NCCC1=CCCCC1)c1ccc2c(c1)ncn2-c1ccc(F)c(F)c1	i	.	i	23%	.
CCC(C(=O)Nc1cc(F)ccc1F)n1nc(-c2cc(C)ccc2C)ccc1=O (stereo not drawn)	i	.	i	22µM*	.
COc1ccccc1NC(=S)NCCc1ccc(Cl)cc1	i	6%	i	16µM*	-1%
CCN1C(C(=O)c2ccccc2)=C(OC(=O)COc2ccccc2)c2ccccc2S1(=O)=O	i	.	i	?	.
NC(=NC(=O)c1ccc(Cl)cc1)N1N=CCC1c1ccccc1 (stereo not drawn)	i	0%	i	?	14%
C#CCOCCOCCOCCNc1nc(N2CCN(C(=O)CCCCCCCCCCNC(=O)[C@@H](CCSC)n3cc(CCO)nn3)CC2)nc(N2CCN(C(=O)CCCCCCCCCCNC(=O)[C@H](CO)n3cc(CCCCCN)nn3)CC2)n1	?	-37%	i	9%	-15%
Cc1csc(NC(=O)c2ccc(COc3ccccc3)o2)n1	i	0%	i	22µM*	18%
Cc1cccc(-n2nnnc2SCC(=O)NCC2CCCO2)c1 (stereo not drawn)	i	-5%	i	-20%	18µM*
COc1cccc(C(=O)Nc2c(C(=O)NC(C)(C)C)oc3ccccc23)c1	i	.	i	18µM*	.
O=C(CSc1ccc(Cl)cc1)N1N=CCC1c1ccccc1 (stereo not drawn)	i	-6%	i	13µM*	21%
CCOC(=O)CS(=O)(=O)c1nc(-c2ccc(F)cc2)cc(C(F)(F)F)n1	i	7%	i	22µM*	-3%
CCOC(=O)c1cnc2ccc(OCC)cc2c1NCc1ccccc1	.	1%	i	8%	-5%
CCOc1ccccc1NC(=O)c1sc2nc(C)nc(N3CCOCC3)c2c1C	i	-14%	i	7.9µM*	5%
Cc1nn(-c2ccccc2)c(OC(=O)C(C)(C)C)c1Sc1ccccc1	i	.	i	?	.
SMILES	FUS yeast rescue	aSyn yeast inh	Abeta yeast res	TDP43 rescue	Mito fusion yeast
COC(=O)c1ccc(NC(=O)CCNS(=O)(=O)c2cccc3nsnc23)cc1	i	.	i	17%	.
COc1ccc(-c2csc(C(O)c3ccc(F)cc3)n2)cn1 (stereo not drawn)	i	2%	i	35µM*	.
O=C1C=C(c2ccccc2)OC2(CCCC2)O1	i	.	i	?	3%
Cc1nn(CC(=O)Nc2cccc(C(F)(F)F)c2)c(=O)c2cccn12	i	6.3µM*	i	1%	3%
Clc1ccc(OCCSc2ncccn2)c2ccccc12	i	.	i	?	5%
COc1cccc(CNc2nccn(-c3cc(C)cc(C)c3)c2=O)c1	i	.	i	18µM*	.
Cc1cc(NC(=O)CSc2ncc(C(=O)Nc3ccc(C)c(C)c3)c(=O)n2C)no1	i	.	i	0%	.
O=C(N[C@H]1C/C=C\C[C@H](CC(=O)N(CCO)Cc2ccccc2)C(=O)N[C@H](Cc2c[nH]c3ccccc23)COC1=O)OCC1c2ccccc2-c2ccccc21	22µM*	2%	i	6%	.
CCN(C(=O)Cn1cc(S(=O)(=O)Cc2ccccc2Cl)c2ccccc21)c1ccccc1	?	.	i	19%	.
O=c1c2ccc([N+](=O)[O-])cc2ncn1CCOc1ccc(Cl)cc1	i	7%	i	25µM*	3%
CC1CCc2onc(C(=O)N3CCN(c4ccc(Cl)cc4)CC3)c2C1 (stereo not drawn)	i	.	i	0%	.
COC(=O)[C@]12C[C@H](CC(=O)NCc3cccs3)C(=O)N(Cc3cccc4ccccc34)C1=C[C@H](C(C)(C)C)O[C@@H]2C	10µM*	.	.	.	.
COc1ccc(/C=C/C(=O)N2CCC(c3nc4ccccc4o3)CC2)cc1OC	?	.	i	16µM*	.
Cc1ccc(C(C(=O)NCc2ccccc2)N(Cc2cccs2)C(=O)c2ccc3c(c2)OCCO3)cc1 (stereo not drawn)	?	3%	i	-14%	27%
CC(C)N(Cc1nc(-c2ccc(Cl)cc2)no1)C(=O)c1ccc(C(C)(C)C)cc1	i	.	i	13%	.
O=C1CC(c2ccccc2)Sc2ccccc2N1 (stereo not drawn)	i	.	i	11µM*	-9%
Cc1ccc(C(=O)C=Cc2ccc3c(c2)OCO3)c(C)c1	i	8%	i	?	.
Cc1nc(COc2ccccc2Cl)sc1-c1ccnc(N)n1	i	13%	i	11µM*	4%
O=[N+]([O-])c1ccc(Oc2ccc(F)cc2)c2ccncc12	i	9%	i	?	6%
Nc1ncnc2n[nH]c(Nc3ccc(F)cc3)c12	.	0%	.	.	0%
C[C@@H]1COc2cccc(F)c2S(=O)(=O)N1C	i	.	.	.	.
O=C(OCCOc1cccc(Cl)c1)c1ccc2ncsc2c1	i	1%	i	14µM*	-3%
COC(=O)[C@]12C[C@H](CC(=O)NCc3ccc(OC)c(OC)c3)C(=O)N(Cc3cccc4ccccc34)C1=C[C@H](C1CCCC1)O[C@@H]2C	13µM*	.	.	.	.
COc1ccc2[nH]cc(CCN=C(NC(=O)c3ccccc3C)Nc3nc(C)cc(C)n3)c2c1	i	-3%	i	4%	.
Cc1ccc2c(c1)C1CS(=O)(=O)N(C3CCCC3)CN1C2 (stereo not drawn)	i	.	.	.	.
COc1ccc(-c2cnc(C)o2)cc1S(=O)(=O)Nc1ccc(OC(F)(F)F)cc1	i	.	i	22µM*	.
Cc1ccc(-c2nnn(CC(=O)N(CC3CCCO3)C(C(=O)NC3CCCC3)c3ccc(F)cc3)n2)o1 (stereo not drawn)	i	1%	i	7%	-7%
Cc1ccccc1NC(=O)c1ccc(-c2ccc(Cl)cc2Cl)o1	i	1%	?	20µM*	?
